The nature of experiment [1]: NCI Yeast Anticancer Drug Screen. Data for the rad50 strain (AID 155).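 Also: 0% = growth of vehicle-only cultures of the same strain.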 To be noted: S. cerevisiae rad50 strain growth inhibition; at 50.0 µM; stronger effect = higher value. The procedure, abridged: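 Cells are treated with compound, grown, and their growth is then scored against vehicle-only cultures of the same repair-deficient yeast strain.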
A short description of experiment [2]: NCI Yeast Anticancer Drug Screen. Data for the mec2-1 strain (AID 157). To be noted: S. cerevisiae mec2-1 strain, at 50.0 µM, stronger effect = higher value. The procedure, abridged: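 Strain: mec2-1 (DNA repair/cell cycle alteration). Compound exposure, then growth measured; inhibition expressed relative to vehicle.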
Experiment [3] in a line: NCI Yeast Anticancer Drug Screen. Data for the sgs1 mgt1 strain (AID 161).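 Also: 0% = growth of cultures given vehicle only.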 The note with it: S. cerevisiae sgs1 mgt1 strain, at 50.0 µM, stronger effect = higher value. The procedure, abridged: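 Read-out: growth inhibition vs vehicle controls. Cells: mutant yeast strain deficient in DNA damage repair.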
Experiment [4] in a line: NCI Yeast Anticancer Drug Screen. Data for the cln2 rad14 strain (AID 165).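 Also: 0% = growth equal to vehicle treated cultures.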 The note with it: S. cerevisiae cln2 rad14 strain, at 50.0 µM, stronger effect = higher value. The procedure, abridged: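 Compounds are applied to the cln2 rad14 yeast strain, and growth is then compared with that of vehicle-treated cultures to give inhibition.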
Experiment [5] can be described thus: NCI Yeast Anticancer Drug Screen. Data for the bub3 strain (AID 167). The note with it: S. cerevisiae bub3 mutant strain, at 50.0 µM, stronger effect = higher value. The procedure, abridged:
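Part of a panel of yeast mutants defective in DNA damage repair or cell cycle regulation. Each strain is grown with compound, and inhibition is calculated relative to solvent-treated cultures.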

Experiment [6] in a line: NCI Yeast Anticancer Drug Screen. Data for the mlh1 rad18 strain (AID 175). The note with it: S. cerevisiae mlh1 rad18 strain growth inhibition; at 50.0 µM; stronger effect = higher value. The procedure, abridged: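 Read-out is yeast growth inhibition, calculated against vehicle-only controls. The compound was applied to a strain engineered with DNA damage repair alterations.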

Values joined by “and” are separate entries in the source; they are usually repeats but may differ in a detail not shown here. Equal values may be shown once. About 79,000 compounds went through this panel and 15% of them were active in at least one assay; those are over-represented in the sample as a whole. Values without a mark were called inactive. Active and inactive are the calls of the source. Rule as the data show it: active = growth inhibition above about 70%; inactive = the rest.

Here are results for 20 molecules from PubChem BioAssay (NCI).

Consider `CCOC(=O)CC1=N/C(=N/C(=N)N[N+](=O)[O-])SC1`, for which the growth inhibition in experiment [1] was 7.45%; in experiment [2] it was -5.3%; in experiment [3], 10.4%; in experiment [4], 7.6%; in experiment [5] it was 15.3%; in experiment [6], 16%.

On to `CC(C)CCCC(C)C1CCC2C3CC=C4CC(OC(=O)CN5CC5)CCC4(C)C3CCC12C` (stereo not given), for which the growth inhibition in experiment [1] was -0.3%; in experiment [2] it was -2.65%; in experiment [3], -4.85%; in experiment [4] it was -6.85%; in experiment [5], 18.8%; in experiment [6] it was 3.2%.

Consider `CC(C)OC(=O)Nc1cccc(Cl)c1`, for which the growth inhibition is 25.9% in experiment [1]; 1.75% in experiment [2]; 23.9% in experiment [3]; -3.85% in experiment [4]; 0.3% in experiment [5]; 4.5% in experiment [6].

For the molecule `CN1CC=C(c2cccn2C)CC1`, the growth inhibition was -24.2% in experiment [1]; -24.9% in experiment [2]; -6.45% in experiment [3]; 4.05% in experiment [4]; -10.4% in experiment [5]; -37.8% in experiment [6].

For `CCC(Cl)COP(=O)(OCC(Cl)CC)O/C(C)=C(\C)OP(=S)(OCC(Cl)CC)OCC(Cl)CC` (stereo not given), the growth inhibition was 86.5% (active) in experiment [1]; 93.2% (active) in experiment [2]; 93.8% (active) in experiment [3]; 99.2% (active) in experiment [4]; 98.8% (active) in experiment [5]; 96.8% (active) in experiment [6].

`CP(C)C.[Ag][I]`: the growth inhibition in experiment [1] is -26.4%; in experiment [2], -7.85%; in experiment [3], -0.15%; in experiment [4], -41.2%; in experiment [5] it was -9.3%; in experiment [6] it was -2.4%.

Regarding `C=C1CCC2CC1C2(C)C` (stereo not given) (tested in a mixture with another compound), the growth inhibition was 7.95% in experiment [1]; -14.2% in experiment [2]; -5.7% in experiment [3]; -2.7% in experiment [4]; 5.85% in experiment [5]; -23.9% in experiment [6].

Consider `[Co+2].[Co+2].[O-]CCCN=Cc1ccccc1[O-].[O-]CCCN=Cc1ccccc1[O-]`, for which the growth inhibition in experiment [1] is 53.5%; in experiment [2], 46%; in experiment [3], 60.8%; in experiment [4], -5.1%; in experiment [5] it was 30.6%; in experiment [6] it was 58.1%.

Take `NC(=O)c1ccc(NN=O)nc1`: the growth inhibition in experiment [1] is -10.4%; in experiment [2] it was 0.9%; in experiment [3], 1.1%; in experiment [4] it was -9.85%; in experiment [5], -2.85%; in experiment [6], -2.5%.

On to `CC1(C)CN=C(Nc2ccc(F)c(F)c2)S1`, for which the growth inhibition in experiment [1] was 4.3%; in experiment [2] it was 3.8%; in experiment [3], 12.1%; in experiment [4] it was 15.3%; in experiment [5], -12.8%; in experiment [6], -19.6%.

Regarding `c1ccc(-c2sc3cccc[n+]3c2-c2ccccc2)cc1`, the growth inhibition is -5.3% in experiment [1]; 0.6% in experiment [2]; -14.5% in experiment [3]; -10.4% in experiment [4]; 13.4% in experiment [5]; -3.35% in experiment [6].

On to `C[CH2][Sn](/[CH]=C/C=C/OC)([CH2]C)[CH2]C`, for which the growth inhibition was 36.5% in experiment [1]; 47% in experiment [2]; 66.2% in experiment [3]; 16.8% in experiment [4]; 83.4% (active) in experiment [5]; 89.7% (active) in experiment [6].

For `O=P1(c2ccccc2)NC2CCCCC2N1` (stereo not given), the growth inhibition in experiment [1] is 24.2%; in experiment [2] it was -8.05%; in experiment [3], -5.3%; in experiment [4], -87%; in experiment [5], -0.9%; in experiment [6], 2.95%.

For `CC1=CC(=O)C=CC1=O`, the growth inhibition in experiment [1] is 39.1%; in experiment [2], 52.3%; in experiment [3], 28.9%; in experiment [4], 12.4%; in experiment [5], 11.3%; in experiment [6], 55.4%.

In the case of `CCOP(=O)(OCC)C1CC(C(C)C)CC=C1C` (stereo not given), the growth inhibition in experiment [1] was 5.4%; in experiment [2] it was -8.95%; in experiment [3], -2.15%; in experiment [4] it was 1.25%; in experiment [5], 3.75%; in experiment [6] it was 15.1%.

`O=C(Cc1ccccc1)Oc1ccc2c(-c3ccccc3)c(C(=O)Nc3ccc(Cl)cc3)c(=O)oc2c1`: the growth inhibition in experiment [1] was 6.75%; in experiment [2] it was 5.2%; in experiment [3] it was 2.2%; in experiment [4] it was 2.6%; in experiment [5], -23.4%; in experiment [6], 12.8%.

Turning to `COc1ccc(CC#N)cc1`, the growth inhibition in experiment [1] is -51.1%; in experiment [2], -5.25%; in experiment [3] it was 19.4%; in experiment [4] it was -35%; in experiment [5], 1.4%; in experiment [6], 15.2%.

On to `N=C(N)N1CCNc2ccccc2C1`, for which the growth inhibition in experiment [1] was 14.9%; in experiment [2], -10.2%; in experiment [3] it was -7.3%; in experiment [4] it was 28.8%; in experiment [5], -1.2%; in experiment [6] it was 6.3%.

On to `CC1CC2OC(=O)C(CN3CC3)C2CC2(C)C(O)CC(O)C12` (stereo not given), for which the growth inhibition was 32.2% in experiment [1]; 30.3% in experiment [2]; 32.5% in experiment [3]; -4.1% in experiment [4]; 10.3% in experiment [5]; 26.1% in experiment [6].

`CC1=CC(=O)CC2(C)CCC(C(C)CC(=O)CC(C)C)CC12OO` (stereo not given): the growth inhibition was 89.4% (active) and 88.8% (active) in experiment [1]; 92.3% (active) and 92% (active) in experiment [2]; 91.6% (active) and 91.4% (active) in experiment [3]; 91.8% (active) and 91.7% (active) in experiment [4]; 89.4% (active) in experiment [5]; 91.3% (active) and 89.5% (active) in experiment [6].
